Experimental data taken from PubChem BioAssay (NCATS).
Records with an inconclusive call do not appear. Entries that show only a call come without a potency. Active and inactive are the calls of the source. Calls come from the whole dose curve; as a rule, active = well fitted curve in the direction sought with a large enough effect; inconclusive = small, poorly fitted or top-dose-only effect, or another doubt; inactive = no such curve, though single readings can be large; an effect the other way counts as inactive or inconclusive.

Tests used:
[1] = qHTS of pediatric cancer cell lines to identify multiple opportunities for drug repurposing: Primary screen for BT-12 cells (AID 1347101); note: nearly all actives have a fitted effect of over 25% in size; note: potency is the fitted concentration of half-maximal effect
Outline: (§1)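 Cells (500-1,000/well) rested 5 h, then received compounds for 48 h; metabolically active cells were measured by CellTiter-Glo luminescence. Final concentrations spanned up to 46 µM (MIPE, 11-point) or 0.59 nM-46 µM (NPC, 8-point) in primary screens, 11-point in follow-ups.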

[2] = qHTS of pediatric cancer cell lines to identify multiple opportunities for drug repurposing: Primary screen for Rh18 cells (AID 1347102); note: nearly all actives have a fitted effect of over 65% in size
Outline: (§2)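 Cells (500-1,000/well) in growth media were settled 5 h at 37 degrees C, then given compounds for 48 h. Viability was read as CellTiter-Glo luminescence. Primary runs used MIPE at 11 points (0.78 nM-46 µM) and NPC at 8 points (0.59 nM-46 µM); follow-ups used 11 points.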

[3] = qHTS of pediatric cancer cell lines to identify multiple opportunities for drug repurposing: Primary screen for OHS-50 cells (AID 1347103); note: nearly all actives have a fitted effect of over 40% in size; note: potency is the fitted concentration of half-maximal effect
Outline: as §1

[4] = qHTS of pediatric cancer cell lines to identify multiple opportunities for drug repurposing: Primary screen for MG 63 (6-TG R) cells (AID 1347105); note: nearly all actives have a fitted effect of over 50% in size; note: potency is the fitted concentration of half-maximal effect
Outline: (§3)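 Phenotypic viability qHTS, 48 h compound exposure, CellTiter-Glo luminescence read-out; multi-concentration dosing so that potency and efficacy derive directly from the primary screen's curves.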

[5] = qHTS of pediatric cancer cell lines to identify multiple opportunities for drug repurposing: Primary screen for Rh41 cells (AID 1347108); note: nearly all actives have a fitted effect of over 70% in size; note: potency is the fitted concentration of half-maximal effect
Outline: as §3

[6] = qHTS of pediatric cancer cell lines to identify multiple opportunities for drug repurposing: Primary screen for control Hh wild type fibroblast cells (AID 1347106);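 note: series mostly up to about 46 µM; a drop in luminescence marks cytotoxicity and a rise apparent proliferation; nearly all actives have a fitted effect of over 55% in size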
Outline: as §2

[7] = qHTS of pediatric cancer cell lines to identify multiple opportunities for drug repurposing: Primary screen for Rh30 cells (AID 1347107); note: nearly all actives have a fitted effect of over 75% in size; note: potency is the fitted concentration of half-maximal effect
Outline: as §2

[8] = qHTS of pediatric cancer cell lines to identify multiple opportunities for drug repurposing: Primary screen for LAN-5 cells (AID 1347100); note: potency is the fitted concentration of half-maximal effect
Outline: as §2

[9] = qHTS of pediatric cancer cell lines to identify multiple opportunities for drug repurposing: Primary screen for RD cells (AID 1347104); note: nearly all actives have a fitted effect of over 55% in size; note: potency is the fitted concentration of half-maximal effect
Outline: as §3

[10] = qHTS of pediatric cancer cell lines to identify multiple opportunities for drug repurposing: Confirmatory screen for NB1643 cells (AID 1347109); note: nearly all actives have a fitted effect of over 45% in size; note: potency is the fitted concentration of half-maximal effect
Outline: as §2

[11] = qHTS of pediatric cancer cell lines to identify multiple opportunities for drug repurposing: Confirmatory screen for LAN-5 cells (AID 1347113); note: nearly all actives have a fitted effect of over 65% in size
Outline: as §2

[12] = qHTS of pediatric cancer cell lines to identify multiple opportunities for drug repurposing: Confirmatory screen for DAOY cells (AID 1347114); note: nearly all actives have a fitted effect of over 65% in size; note: potency is the fitted concentration of half-maximal effect
Outline: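 Viability measured as metabolically active cells via CellTiter-Glo luminescence following 48 hours of compound exposure, 11-point dilutions in confirmatory testing. 500-1,000 cells/well plated 5 hours before dosing; controls were DMSO and 2.3 µM bortezomib.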

[13] = qHTS of pediatric cancer cell lines to identify multiple opportunities for drug repurposing: Confirmatory screen for BT-37 cells (AID 1347117); note: nearly all actives have a fitted effect of over 55% in size; note: potency is the fitted concentration of half-maximal effect
Outline: as §2

[14] = qHTS of pediatric cancer cell lines to identify multiple opportunities for drug repurposing: Confirmatory screen for MG 63 (6-TG R) cells (AID 1347119); note: nearly all actives have a fitted effect of over 55% in size; note: potency is the fitted concentration of half-maximal effect
Outline: as §2

[15] = qHTS of pediatric cancer cell lines to identify multiple opportunities for drug repurposing: Confirmatory screen for NB-EBc1 cells (AID 1347115);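 note: cells exposed to compound for 48 h before the viability read; nearly all actives have a fitted effect of over 45% in size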
Outline: as §2

[16] = qHTS of pediatric cancer cell lines to identify multiple opportunities for drug repurposing: Confirmatory screen for control Hh wild type fibroblast cells (AID 1347121); note: nearly all actives have a fitted effect of over 70% in size
Outline: as §2

[17] = qHTS of pediatric cancer cell lines to identify multiple opportunities for drug repurposing: Confirmatory screen for A673 cells (AID 1347110);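 note: cells exposed to compound for 48 h before the viability read; nearly all actives have a fitted effect of over 65% in size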
Outline: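 A673 cells at 500-1,000 cells/well were dosed 5 h after plating, in dilution series up to 46 uM final; primary runs used 8 or 11 points and confirmatory runs used 11 points. Viability was read by CellTiter-Glo luminescence after 48 h, against DMSO and 2.3 uM bortezomib controls.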

[18] = qHTS of pediatric cancer cell lines to identify multiple opportunities for drug repurposing: Confirmatory screen for SK-N-MC cells (AID 1347111);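 note: potency is the fitted concentration of half-maximal effect; cells exposed to compound for 48 h before the readout; nearly all actives have a fitted effect of over 70% in size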
Outline: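 Metabolically active cells were quantified by ATP-dependent luminescence (CellTiter-Glo, 15 min at room temperature) following 48 h treatment. Cells had been plated at 500-1,000 per well and settled for 5 h beforehand.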

[19] = qHTS of pediatric cancer cell lines to identify multiple opportunities for drug repurposing: Confirmatory screen for TC32 cells (AID 1347118)
Outline: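 qHTS, TC32, 48 h drug treatment, CellTiter-Glo luminescence as a proxy for metabolically active cells; primary top concentration 46 µM (MIPE 11-pt, NPC 8-pt); confirmatory 11-pt.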

In the case of `Cc1cc(-c2ncc(CC(=O)Nc3ccc(-c4cnccn4)cn3)cc2C)ccn1`, the Potency [1] is reported as 6.85 µM (active), the Potency [2] is reported as “inactive” and the Potency [3] is reported as 5.44 µM (active). For the same molecule, the Potency [4] was “inactive” and the Potency [5] was “inactive”.
For `CCCCCCCCCCCCCC(=O)N[C@H](CO)[C@H](O)c1ccc([N+](=O)[O-])cc1`, the Potency [1] was 24.3 µM (active), the Potency [2] was “inactive” and the Potency [3] was “inactive”. For the same molecule, the Potency [6] was “inactive”, the Potency [7] was “inactive” and the Potency [5] was “inactive”.
In the case of `CNC(=O)c1ccc2c(C(=Nc3cccc(CN(C)C)c3)c3ccccc3)c(O)[nH]c2c1`, the Potency [1] is reported as “inactive”, the Potency [2] is reported as “inactive” and the Potency [3] is reported as 13.7 µM (active). The Potency [4] was “inactive”, the Potency [6] was “inactive” and the Potency [7] was “inactive”.
With `CC(=O)Nc1cccc(-n2c(=O)n(C3CC3)c(=O)c3c(Nc4ccc(I)cc4F)n(C)c(=O)c(C)c32)c1` the Potency [8] was 18.7 µM (active), the Potency [9] was 0.0372 µM (active) and the Potency [4] was “inactive”. The Potency [6] was “inactive” and the Potency [5] was “inactive”.
For `COc1ccc(CCN(C)CCCOc2ccc(S(=O)(=O)c3[nH]c4ccccc4c3C(C)C)cc2)cc1OC`, the Potency [8] was 23.5 µM (active), the Potency [4] was “inactive” and the Potency [6] was “inactive”. The Potency [7] was “inactive”.
With `CC(C)CN(C[C@H](O)[C@H](Cc1ccccc1)NC(=O)O[C@H]1CCOC1)S(=O)(=O)c1ccc(N)cc1` the Potency [8] was “inactive”, the Potency [10] was “inactive” and the Potency [11] was “inactive”. The Potency [12] was “inactive”, the Potency [13] was “inactive” and the Potency [14] was 8.27 µM (active).
In the case of `CC(=O)O[C@]1(C(C)=O)CC[C@H]2[C@@H]3C=C(Cl)C4=CC(=O)[C@@H]5C[C@H]5[C@]4(C)[C@@H]3CC[C@@]21C`, the Potency [1] is reported as 3.43 µM (active), the Potency [2] is reported as “inactive” and the Potency [3] is reported as 3.43 µM (active). The Potency [9] was 18.7 µM (active).
In the case of `CN1CCN(c2ncc(-c3cc(Cl)cc(Cl)c3Cl)c(N)n2)CC1`, the Potency [1] is reported as 4.32 µM (active), the Potency [2] is reported as “inactive” and the Potency [3] is reported as 3.85 µM (active). For the same molecule, the Potency [4] was “inactive”, the Potency [6] was “inactive” and the Potency [7] was “inactive”. For the same molecule, the Potency [5] was “inactive”, the Potency [12] was “inactive” and the Potency [15] was “inactive”. The Potency [13] was 26.1 µM (active), the Potency [14] was “inactive” and the Potency [16] was “inactive”.
With `C[C@@H]1[C@H](O)[C@@H](C)C=CC=CC=CC=CC=CC=CC=C[C@H](O[C@@H]2O[C@H](C)[C@H](O)[C@H](N)[C@@H]2O)C[C@@H]2O[C@](O)(C[C@@H](O)C[C@@H](O)[C@H](O)CC[C@@H](O)C[C@@H](O)CC(=O)O[C@H]1C)C[C@H](O)[C@@H]2C(=O)O` the Potency [1] was “inactive”, the Potency [2] was “inactive” and the Potency [3] was “inactive”. For the same molecule, the Potency [9] was 0.743 µM (active), the Potency [4] was “inactive” and the Potency [6] was “inactive”. For the same molecule, the Potency [7] was 0.418 µM (active), the Potency [10] was “inactive” and the Potency [17] was “inactive”. The Potency [18] was 10.4 µM (active), the Potency [11] was “inactive” and the Potency [12] was “inactive”. For the same molecule, the Potency [15] was “inactive”, the Potency [13] was “inactive” and the Potency [19] was 11.7 µM (active). The Potency [14] was “inactive” and the Potency [16] was “inactive”.
For `CCNC(=O)Nc1ccc(Oc2ncnc(N)c2C=NOC)cc1Cl`, the Potency [1] was “inactive”, the Potency [2] was “inactive” and the Potency [3] was “inactive”. The Potency [9] was “inactive”, the Potency [4] was “inactive” and the Potency [6] was “inactive”. For the same molecule, the Potency [7] was “inactive” and the Potency [5] was “inactive”.
With `CC(C)C[C@@H](C(=O)N[C@H](C(=O)OC1CCCC1)c1ccccc1)[C@H](O)C(=O)NO` the Potency [8] was 16.6 µM (active), the Potency [3] was 21.7 µM (active) and the Potency [6] was “inactive”. For the same molecule, the Potency [10] was 20.8 µM (active), the Potency [18] was 20.8 µM (active) and the Potency [12] was 18.5 µM (active). The Potency [15] was “inactive”, the Potency [19] was 23.3 µM (active) and the Potency [14] was 20.8 µM (active).
With `CN1N=C(N)c2cn([C@@H]3O[C@H](COP(=O)(O)O)[C@@H](O)[C@@H]3O)c3ncnc1c23` the Potency [8] was 0.166 µM (active), the Potency [3] was 0.193 µM (active) and the Potency [5] was 2.35 µM (active). The Potency [18] was 3.69 µM (active), the Potency [19] was 0.737 µM (active) and the Potency [14] was 0.827 µM (active).
With `Cc1c(-c2cccc3c(CCCOc4cccc5ccccc45)c(C(=O)O)n(Cc4cccnc4)c23)c(COc2ccc(N3CCN([S+](=O)([O-])N(C)C)CC3)cc2)nn1C` the Potency [8] was 20.9 µM (active), the Potency [9] was 33.2 µM (active) and the Potency [4] was 23.5 µM (active). For the same molecule, the Potency [6] was “inactive”.
In the case of `COc1ccc2c(c1)CC[C@H]1[C@@H]2CC[C@]2(C)[C@@H](NCCCCCCN3C(=O)C=CC3=O)CC[C@H]12`, the Potency [8] is reported as “inactive”, the Potency [9] is reported as “inactive” and the Potency [4] is reported as “inactive”. For the same molecule, the Potency [6] was “inactive”.
In the case of `OC(c1cc(C(F)(F)F)nc2c(C(F)(F)F)cccc12)C1CCCCN1` (stereo not given), the Potency [8] is reported as 33.2 µM (active), the Potency [4] is reported as “inactive” and the Potency [6] is reported as “inactive”. The Potency [7] was “inactive” and the Potency [5] was “inactive”.
In the case of `Cc1nc2c([nH]1)CCN(C(=O)c1ccc(NC(=O)c3ccccc3-c3ccccc3)cc1)c1ccccc1-2`, the Potency [8] is reported as “inactive”, the Potency [9] is reported as “inactive” and the Potency [4] is reported as “inactive”. For the same molecule, the Potency [6] was “inactive”, the Potency [7] was “inactive” and the Potency [5] was “inactive”.
With `Cc1ccc(C2=Nc3ccc(Cl)cc3OC2)cc1` the Potency [2] was “inactive”, the Potency [3] was “inactive” and the Potency [4] was “inactive”. The Potency [6] was “inactive”.
With `CCN1CCN(c2ccc(Nc3cc(N(C)C(=O)Nc4c(Cl)c(OC)cc(OC)c4Cl)ncn3)cc2)CC1` the Potency [1] was “inactive”, the Potency [4] was “inactive” and the Potency [6] was “inactive”. For the same molecule, the Potency [5] was “inactive”.
